Test results: PMC5540273 (PLoS ONE, 2017)

How the values were obtained:
Settings in all cases: concentration: 1 μM, replicates: in singlicate; n = 1
PDGFRB = tested on: PDGFRB
PDPK1 = tested on: PDPK1
PFTAIRE2 = tested on: PFTAIRE2
PFTK1 = tested on: T1, PFTK1
T1 construct: gene CDK14

PHKG1 = tested on: PHKG1
PHKG2 = tested on: PHKG2
PIK3C2B = tested on: PIK3C2B
PIK3C2G = tested on: PIK3C2G
PIK3CA = tested on: PIK3CA
PIK3CB = tested on: PIK3CB
PIK3CD = tested on: PIK3CD
PIK3CG = tested on: PIK3CG
PIK4CB = tested on: T2, PIK4CB
T2 construct: gene PI4KB

PIKFYVE = tested on: PIKFYVE
PIM1 = tested on: PIM1
PIM2 = tested on: PIM2
PIM3 = tested on: PIM3
PIP5K1A = tested on: PIP5K1A
PIP5K1C = tested on: PIP5K1C
PIP5K2B = tested on: PIP5K2B
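Note: KINOMEscan kinase panel screen.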

Row | SMILES | %Inh (PDGFRB) | %Inh (PDPK1) | %Inh (PFTAIRE2) | %Inh (PFTK1) | %Inh (PHKG1) | %Inh (PHKG2) | %Inh (PIK3C2B) | %Inh (PIK3C2G) | %Inh (PIK3CA) | %Inh (PIK3CB) | %Inh (PIK3CD) | %Inh (PIK3CG) | %Inh (PIK4CB) | %Inh (PIKFYVE) | %Inh (PIM1) | %Inh (PIM2) | %Inh (PIM3) | %Inh (PIP5K1A) | %Inh (PIP5K1C) | %Inh (PIP5K2B)
1 | COc1cc2ncnc(Nc3ccc(OCc4ccccc4Br)c(Cl)c3)c2cc1OC.Cl [GI261590] | 0% | 0% | 4% | 29% | 3% | 0% | 0% | 0% | 0% | 45% | 0% | 0% | 0% | 28% | 0% | 0% | 15% | 34% | 56% | 11%
2 | COc1ccc(Nc2nccc(N3CCC(NC(=O)c4cccc(NC(C)=O)c4)C3)n2)cc1 (stereo not shown) [GSK1379732] | 20% | 10% | 17% | 36% | 0% | 1% | 0% | 0% | 0% | 9% | 0% | 0% | 0% | 0% | 0% | 0% | 0% | 49% | 70% | 12%
3 | O=C(Nc1n[nH]c2nc(-c3ccco3)c(Br)cc12)c1ccc(CN2CCCC2)cc1.O=C(O)[C@H](O)[C@@H](O)C(=O)O [SB-742352] | 99.7% | 0% | 5% | 0% | 0% | 0% | 0% | 0% | 0% | 0% | 0% | 5% | 40% | 0% | 0% | 0% | 0% | 0% | 0% | 0%
4 | CS(=O)(=O)CCNCc1nc(-c2ccc3ncnc(Nc4ccc(OCc5cccc(F)c5)c(Cl)c4)c3c2)cs1.Cl [GW583340] | 12% | 0% | 12% | 16% | 0% | 0% | 37% | 0% | 0% | 0% | 29% | 0% | 26% | 0% | 20% | 0% | 8% | 1% | 38% | 0%
5 | NC(=O)c1sc(-n2cnc3ccccc32)cc1OCc1ccccc1F [GSK1024306] | 2% | 19% | 7% | 6% | 0% | 0% | 0% | 0% | 0% | 0% | 39% | 0% | 0% | 20% | 21% | 0% | 0% | 0% | 53% | 0%
6 | Nc1nc(-c2ccccn2)c(-c2ccnc3ccccc23)s1 [GW548057] | 23% | 0% | 9% | 29% | 0% | 6% | 0% | 0% | 7% | 14% | 0% | 10% | 0% | 33% | 0% | 0% | 0% | 54% | 87% | 14%
7 | Nc1nc(-c2cccnc2)c(-c2ccnc3ccccc23)s1 [GW684083] | 28% | 0% | 16% | 27% | 14% | 0% | 0% | 0% | 0% | 0% | 0% | 0% | 0% | 12% | 0% | 0% | 0% | 25% | 58% | 0%
8 | Cl.O=S(=O)(c1cccc(F)c1)c1ccc(Nc2ncnc3cc(Br)sc23)cc1Cl [GSK306886] | 46% | 0% | 24% | 21% | 0% | 0% | 28% | 0% | 0% | 0% | 21% | 5% | 6% | 0% | 14% | 0% | 0% | 9% | 70% | 3%
9 | FC(F)(F)c1cc(Nc2nccc(-c3c(-c4ccc(Cl)cc4)nn4ncccc34)n2)ccc1Cl [GW829351] | 3% | 0% | 0% | 0% | 0% | 0% | 0% | 0% | 0% | 0% | 0% | 0% | 0% | 16% | 0% | 0% | 0% | 10% | 0% | 0%
10 | Fc1ccc(Nc2nccc(-c3c(-c4ccc(Cl)cc4)nn4ncccc34)n2)cc1F [GW829058] | 44% | 12% | 4% | 10% | 7% | 0% | 6% | 29% | 25% | 50% | 54% | 18% | 32% | 20% | 31% | 11% | 24% | 13% | 54% | 14%
11 | COc1cc2c(Nc3cccc(NC(=O)c4ccccc4)c3)ncnc2cc1OCCCN1CCOCC1 [GSK223810] | 85% | 100% | 16% | 0% | 5% | 12% | 0% | 0% | 0% | 0% | 0% | 0% | 0% | 0% | 0% | 0% | 5% | 0% | 26% | 2%
12 | O=C(CCO)NCCn1ccc2ncnc(Nc3ccc(Oc4cccc(C(F)(F)F)c4)c(Cl)c3)c21 | 0% | 0% | 0% | 19% | 0% | 3% | 0% | 0% | 0% | 0% | 0% | 0% | 0% | 34% | 0% | 0% | 0% | 0% | 41% | 5%
13 | Cn1ccc2ncnc(Nc3ccc(Oc4cccc(Cl)c4)c(Cl)c3)c21 | 4% | 22% | 24% | 0% | 0% | 10% | 0% | 28% | 10% | 60% | 8% | 8% | 0% | 0% | 8% | 17% | 22% | 0% | 0% | 54%
14 | O=C(Nc1ccccc1F)NC1CCN(c2ccnc(Nc3ccc(F)cc3)n2)C1 (stereo not shown) [GSK1379722] | 8% | 14% | 7% | 14% | 13% | 0% | 0% | 0% | 0% | 0% | 0% | 0% | 100% | 0% | 0% | 0% | 0% | 0% | 45% | 14%
15 | Fc1cccc(COc2ccc(Nc3ncnc4sc(-c5ccc[nH]5)cc34)cc2Cl)c1 [GW707818] | 19% | 5% | 22% | 23% | 0% | 12% | 0% | 7% | 0% | 1% | 0% | 0% | 0% | 0% | 20% | 0% | 14% | 29% | 46% | 0%
16 | Cl.c1ccc(Cn2ccc3cc(Nc4ncnc5ccccc45)ccc32)cc1 [GW275568] | 35% | 22% | 28% | 29% | 0% | 23% | 31% | 3% | 14% | 0% | 0% | 21% | 24% | 0% | 27% | 1% | 23% | 0% | 34% | 6%
17 | CNc1nccc(-c2c(-c3ccc(F)cc3)ncn2CCCN2CCOCC2)n1 [SB-222516] | 4% | 0% | 9% | 0% | 0% | 0% | 0% | 3% | 0% | 6% | 0% | 0% | 20% | 0% | 0% | 0% | 81% | 6% | 17% | 0%
18 | Nc1nc(-c2ccc3c(N)n[nH]c3c2)cc(N2CCCCC2)n1 [GSK2228768] | 8% | 94.6% | 1% | 9% | 0% | 0% | 0% | 0% | 0% | 0% | 0% | 0% | 0% | 0% | 0% | 0% | 0% | 0% | 31% | 4%
19 | CCCc1ccc(S(=O)(=O)NC2CCN(c3ccnc(Nc4ccc(OC)cc4)n3)C2)cc1 (stereo not shown) [GSK1379737] | 51% | 0% | 5% | 0% | 0% | 0% | 0% | 0% | 0% | 0% | 0% | 0% | 0% | 0% | 0% | 0% | 0% | 52% | 56% | 22%
20 | CCn1c(-c2ccncc2)nc2cnccc21 [SB-735216] | 1% | 0% | 0% | 3% | 3% | 0% | 19% | 0% | 0% | 0% | 0% | 14% | 21% | 0% | 0% | 0% | 21% | 28% | 0% | 23%
